In PubChem BioAssay (Tox21) one finds outcome and Potency data, which are given here for eleven compounds.

Inconclusive results are not listed. Activity calls are given as the source filed them. Unless noted, calls follow the shape of the dose curve; as a rule, active = well fitted curve in the direction sought with a large enough effect in the repeat runs; inconclusive = weak or mixed curves; inactive = no such curve, though single readings can be large; an effect the other way counts as inactive or inconclusive.

The nature of test [1]: qHTS RealTime-Glo MT Cell Viability Assay in HEK293 cells - 0 hour (AID 1224880). Also: top concentration of the series differs between compounds; nearly all actives have a fitted effect of over 45% in size. The method in brief:
(§1)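 Viable HEK293 cells reduce a cell-permeant prosubstrate; the product diffuses out and is consumed by NanoLuc in the medium to give light. Compounds went in after a 5 h incubation and plates were read over the treatment course.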
A general note: Quantitative high-throughput screening tests each substance at several concentrations.

Test [2] in a line: A CellTox Green Cytotoxicity Assay to monitor cytotoxicity in HEK293 cells - 32 hour (AID 1224881). Also: nearly all actives have a fitted effect of over 40% in size. A digest of the protocol: (§2)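 Fluorescence intensity, read at 0, 8, 16, 24, 32 and 40 h of compound treatment, reflected dye binding to DNA of dead HEK293 cells; compounds (23 nL, DMSO) were added 5 h after plating cells with reagent.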
Test [3] is described as follows: A CellTox Green Cytotoxicity Assay to monitor cytotoxicity in HepG2 cells - 32 hour (AID 1224883). Also: nearly all actives have a fitted effect of over 50% in size. The method in brief:
(§3)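 Using 1536-well format, dye-containing HepG2 suspension was seeded, allowed 5 h at 37 C/5% CO2, dosed by pintool with compounds, positive and negative controls, and imaged for fluorescence across 40 h.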

The nature of test [4]: A CellTox Green Cytotoxicity Assay to monitor cytotoxicity in HEK293 cells - 8 hour (AID 1224884). Also: nearly all actives have a fitted effect of over 35% in size. A digest of the protocol:
as §2

A short description of test [5]: qHTS RealTime-Glo MT Cell Viability Assay in HepG2 cells - 16 hour (AID 1224885). Also: nearly all actives have a fitted effect of over 50% in size. The method in brief: (§4)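 HepG2 suspension premixed with RealTime-Glo reagents is plated at 600 cells per well and left 5 h at 37 C/5% CO2. Compounds in DMSO then go in, and bioluminescence reflecting viable cell number is recorded over 40 h.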
Test [6] can be described thus: qHTS RealTime-Glo MT Cell Viability Assay in HEK293 cells - 24 hour (AID 1224886). Also: top concentration of the series differs between compounds; nearly all actives have a fitted effect of over 50% in size. The method in brief: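 Reads taken at 0, 8, 16, 24, 32 and 40 h from the same wells. HEK293 cells (600/well) carried RealTime-Glo reagents from seeding, with compound added after a 5 h settle at 37 C.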
The nature of test [7]: qHTS RealTime-Glo MT Cell Viability Assay in HEK293 cells - 8 hour (AID 1224887). Also: top concentration of the series differs between compounds; nearly all actives have a fitted effect of over 50% in size. The method in brief: as §1
Test [8] in a line: A CellTox Green Cytotoxicity Assay to monitor cytotoxicity in HEK293 cells - 16 hour (AID 1224888). Also: nearly all actives have a fitted effect of over 35% in size. The method in brief: as §2
A short description of test [9]: qHTS RealTime-Glo MT Cell Viability Assay in HepG2 cells - 0 hour (AID 1224889). Also: nearly all actives have a fitted effect of over 50% in size. The method in brief:
as §4

A short description of test [10]: A CellTox Green Cytotoxicity Assay to monitor cytotoxicity in HepG2 cells - 8 hour (AID 1224890). Also: nearly all actives have a fitted effect of over 45% in size. The method in brief: as §3
Test [11] is described as follows: qHTS assay to identify small molecule antagonists of the estrogen receptor alpha (ER-alpha) signaling pathway using the BG1 cell line in the presence of 0.1 nM 17-beta-estradiol - cell viability counter screen (AID 1259241). Also: nearly all actives have a fitted effect of over 40% in size. The method in brief:
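In this screen, hormone-deprived VM7Luc4E2 cells were seeded at 4,000 per well, dosed with compound and 0.1 nM estradiol final, and incubated 22 hr at 37C and 5% CO2; fluorogenic live-cell protease signal reported viability.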

Test [12] is described as follows: qHTS assay to identify small molecule antagonists of the androgen receptor (AR) signaling pathway using the MDA cell line in the presence of 0.5 nM R1881 - cell viability counter screen (AID 1259242). Also: nearly all actives have a fitted effect of over 45% in size. A digest of the protocol:
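Viability of MDA-kb2 cells was multiplexed with the luciferase AR readout; after 16 hr with compounds and R1881 at 0.5 nM final, CellTiter-Fluor fluorescence was recorded.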

In test [13] the target is Estrogen receptor (Homo sapiens) (UniProt P03372). Briefly: qHTS assay to identify small molecule antagonists of the estrogen receptor alpha (ER-alpha) signaling pathway using the BG1 cell line in the presence of 0.1 nM 17-beta-estradiol (AID 1259244). Also: nearly all actives have a fitted effect of over 50% in size. A digest of the protocol: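 Estradiol at 0.1 nM (final) stimulates the endogenous ER-alpha of VM7Luc4E2 cells carrying an ERE-driven luciferase; compounds are co-incubated 22 h at 37C and luciferase output quantified by luminescence.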

Test [14] is described as follows: qHTS assay to identify small molecule HDAC inhibitors (AID 1259364). Also: potency is read from the fitted curve at half-maximal effect.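 Also: wild-type HCT-116 cells with endogenous class I/II HDAC activity; nearly all actives have a fitted effect of over 45% in size.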 A digest of the protocol: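 Read-out: luminescence of HDAC-Glo I/II reagent, 30 min RT, reflecting class I/II deacetylase activity in whole HCT-116 cells pre-exposed 2 h to DMSO-dissolved compounds.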
A short description of test [15]: qHTS assay to identify small molecule HDAC inhibitors - cell viability counter screen (AID 1259365). The method in brief: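 Measured quantity is CellTiter-Glo luminescence from wild-type HCT-116 cells after compound incubation of 2hr at 37C, 5% CO2; reagent developed 30min at room temperature.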
Test [16] is described as follows: qHTS assay to identify small molecule agonists of the sonic hedgehog signaling (Shh) pathway - cell viability counter screen (AID 1259366). Also: nearly all actives have a fitted effect of over 50% in size. A digest of the protocol:
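In quantitative high-throughput format, 3T3 Gli1-Luc cells were exposed to compounds for 24hr and multiplexed for viability using CellTiter-Fluor, incubated 1hr at 37C before the fluorescence read.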

The nature of test [17]: qHTS assay to identify small molecule antagonists of the sonic hedgehog signaling (Shh) pathway - cell viability counter screen (AID 1259367). Also: nearly all actives have a fitted effect of over 55% in size. The method in brief:
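Seed 3T3 Gli1-Luc cells at 2,000 per well; incubate 4 hr; add compound in DMSO, then conditioned medium; incubate at 37C with 5% CO2; add CellTiter-Fluor after 23 hr; read fluorescence 1 hr later.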

For test [18], the target named is Androgen receptor (Homo sapiens) (UniProt P10275). Briefly: qHTS assay to identify small molecule antagonists of the androgen receptor (AR) signaling pathway using the MDA cell line in the presence of 0.5 nM R1881 (AID 1259243). Also: nearly all actives have a fitted effect of over 50% in size. The method in brief:
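Reporter cells cultured without CO2 receive test chemicals, then 0.5 nM R1881 final; after 16 hr at 37C, ONE-Glo is added and light output recorded.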

Test [19] is described as follows: qHTS assay to identify small molecule phospholipidosis (PLD) inducers (AID 1259344; active = well fitted curve in the direction sought with a large enough effect; an effect the other way counts as inactive or inconclusive). A digest of the protocol:
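Quantitative HTS in HepG2: compound plus LipidTOX Red dye for 24 h, paraformaldehyde fixation with Hoechst 33342, widefield high-content imaging; amiodarone as positive and DMSO as negative control.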

The nature of test [20]: A CellTox Green Cytotoxicity Assay to monitor cytotoxicity in HepG2 cells - 0 hour (AID 1224882). Also: nearly all actives have a fitted effect of over 35% in size. The method in brief: as §3

Sequence of Estrogen receptor (Homo sapiens) (P03372 whole entry, looked up): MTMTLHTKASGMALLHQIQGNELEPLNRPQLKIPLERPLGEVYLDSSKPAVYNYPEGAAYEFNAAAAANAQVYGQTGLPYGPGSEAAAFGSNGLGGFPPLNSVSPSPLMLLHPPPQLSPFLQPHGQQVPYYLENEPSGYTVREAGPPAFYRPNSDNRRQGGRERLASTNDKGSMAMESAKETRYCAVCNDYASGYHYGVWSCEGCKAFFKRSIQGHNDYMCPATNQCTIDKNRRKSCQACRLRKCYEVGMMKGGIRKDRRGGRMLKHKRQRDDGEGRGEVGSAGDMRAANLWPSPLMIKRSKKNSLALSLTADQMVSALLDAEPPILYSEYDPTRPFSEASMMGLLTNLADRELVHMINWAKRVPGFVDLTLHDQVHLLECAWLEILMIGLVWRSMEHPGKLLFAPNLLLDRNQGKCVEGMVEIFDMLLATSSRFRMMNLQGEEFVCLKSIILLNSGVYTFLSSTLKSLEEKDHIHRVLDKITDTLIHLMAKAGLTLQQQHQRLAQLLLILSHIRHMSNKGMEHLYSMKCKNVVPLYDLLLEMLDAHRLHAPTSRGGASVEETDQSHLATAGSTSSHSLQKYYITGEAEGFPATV
Sequence of Androgen receptor (Homo sapiens) (P10275 whole entry, looked up): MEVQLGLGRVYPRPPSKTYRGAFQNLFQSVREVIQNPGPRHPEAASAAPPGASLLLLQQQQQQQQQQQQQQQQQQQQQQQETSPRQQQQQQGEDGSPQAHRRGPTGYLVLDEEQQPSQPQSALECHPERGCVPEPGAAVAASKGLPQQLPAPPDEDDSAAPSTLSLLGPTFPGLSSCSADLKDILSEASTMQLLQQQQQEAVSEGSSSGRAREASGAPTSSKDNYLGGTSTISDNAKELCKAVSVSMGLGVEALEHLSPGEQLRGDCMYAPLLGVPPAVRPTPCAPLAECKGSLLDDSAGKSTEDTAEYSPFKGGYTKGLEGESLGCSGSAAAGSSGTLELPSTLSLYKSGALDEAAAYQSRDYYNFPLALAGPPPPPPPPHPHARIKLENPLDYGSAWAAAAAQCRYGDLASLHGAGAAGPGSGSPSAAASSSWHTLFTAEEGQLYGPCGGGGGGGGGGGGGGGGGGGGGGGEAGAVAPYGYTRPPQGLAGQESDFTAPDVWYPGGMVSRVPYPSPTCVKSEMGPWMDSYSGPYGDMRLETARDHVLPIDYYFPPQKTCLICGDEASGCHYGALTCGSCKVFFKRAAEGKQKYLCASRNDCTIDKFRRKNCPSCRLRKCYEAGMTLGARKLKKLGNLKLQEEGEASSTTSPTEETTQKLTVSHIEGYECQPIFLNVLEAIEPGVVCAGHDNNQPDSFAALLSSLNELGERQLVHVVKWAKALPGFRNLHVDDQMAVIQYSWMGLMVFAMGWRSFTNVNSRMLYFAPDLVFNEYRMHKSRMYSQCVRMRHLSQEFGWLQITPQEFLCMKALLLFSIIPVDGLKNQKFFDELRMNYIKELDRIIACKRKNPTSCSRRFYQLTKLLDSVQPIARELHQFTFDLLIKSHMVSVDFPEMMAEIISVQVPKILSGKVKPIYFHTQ

For `CCN[C@@H](C)Cc1cccc(C(F)(F)F)c1`, the compound was classed as inactive in test [1], in [9], in test [11] and in test [15]. For the same compound, the Potency entry in test [2], in [3], in [4], in test [5], in test [6] and in test [7] was “inactive” each time. The Potency entry in test [8], in [10], in test [12], in [13], in test [14] and in [16] was “inactive” each time. Further, in test [17], the Potency result is “inactive”.
As for `COC1=CC(=O)O[C@@H](/C=C/c2ccccc2)C1`, the result in test [1], in test [9], in [11] and in [15] was inactive. Besides, the Potency entry in [2], in test [4], in test [5], in test [6], in [7] and in test [8] was “inactive” each time. In addition, the Potency entry in [10], in test [12], in test [16] and in test [17] was “inactive” each time. Moreover, in test [14], the Potency was 24.7 µM (active).
As for `COP(=O)(O)OC`, the compound was classed as inactive in [1], in test [9], in test [11] and in [15]. For the same compound, the Potency entry in test [2], in test [3], in test [4], in [5], in test [6] and in test [7] was “inactive” throughout. In addition, the Potency result in test [8], in test [10], in test [12], in test [18], in test [13] and in [14] was “inactive” each time. The Potency entry in [16] and in [17] was “inactive” throughout.
Consider `CCOC(=O)c1ncn2c1CN(C)C(=O)c1c(I)cccc1-2`, for which the result in [1], in test [9], in test [11] and in test [15] was inactive. Further, the Potency entry in [2], in test [3], in test [4], in test [5], in test [6] and in test [7] was “inactive” each time. Also, the Potency entry in test [10], in test [12], in test [13], in test [19], in test [14] and in test [16] was “inactive” each time. Besides, in test [17], the Potency result was “inactive”.
Consider `CC(C)(O)C(Cl)(Cl)Cl`, for which the outcome in test [1], in test [9], in test [11] and in [15] was inactive. The Potency entry in [2], in test [3], in [4], in test [5], in test [6] and in test [7] was “inactive” each time. In addition, the Potency result in [12], in test [13], in test [19] and in test [16] was “inactive” each time.
In the case of `O=C(NC(O)C(Cl)(Cl)Cl)NC(O)C(Cl)(Cl)Cl` (stereo not given), the result in test [1], in test [9], in test [11] and in test [15] was inactive. The Potency result in test [2], in test [3], in test [4], in test [5], in [6] and in [7] was “inactive” throughout. Moreover, the Potency entry in test [8], in test [12], in test [13], in [19], in test [14] and in [17] was “inactive” each time.
Turning to `CCCC(C)(COC(N)=O)COC(N)=O`, the outcome in [1], in test [20], in test [9], in [11] and in [15] was inactive. Moreover, the Potency entry in [3], in [4], in test [5], in test [6], in [7] and in test [8] was “inactive” in each case. Besides, the Potency entry in test [10], in test [12], in test [19], in test [14], in test [16] and in test [17] was “inactive” in each case.
Take `CCOc1cc(OP(=S)(OC)OC)nc(CC)n1`: the call in test [1], in [9], in test [11] and in [15] was inactive. For the same compound, the Potency result in test [2], in test [3], in test [4], in test [5], in test [6] and in test [7] was “inactive” each time. In addition, the Potency result in test [12], in [13], in [14], in test [16] and in test [17] was “inactive” each time.
Regarding `CCOC(=O)CCl`, the call in test [1], in [20], in test [9], in test [11] and in test [15] was inactive. Besides, the Potency entry in test [3], in [4], in [5], in [6], in test [7] and in [8] was “inactive” throughout. Besides, the Potency result in [10], in [12], in test [13], in test [14] and in test [17] was “inactive” each time.
With `CC(C)NCC(O)c1ccc([N+](=O)[O-])cc1` (stereo not given), the outcome in test [1], in [9], in [11] and in test [15] was inactive. Moreover, the Potency result in test [2], in test [3], in [4], in test [5], in test [6] and in test [7] was “inactive” in each case. The Potency entry in test [8], in [10], in test [12], in test [19], in test [16] and in test [17] was “inactive” in each case.
With `c1ccc2c(c1)CCNC2`, the result in test [1], in test [9], in test [11] and in test [15] was inactive. Further, the Potency entry in [2], in test [3], in test [4], in test [5], in test [7] and in [10] was “inactive” throughout. Moreover, the Potency result in [12], in test [14], in [16] and in test [17] was “inactive” in each case.
